We go through 67 molecules from PubChem BioAssay AID624404 (Broad Institute, 2012).

SMILES strings stand for the structures. About 710 (39%) of roughly 1,800 compounds were called active. About 28% were inconclusive and are not listed.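 The calls were made as follows: active = luciferase signal rise whose fitted curve crosses a set activity limit at or below the top valid tested dose; inconclusive = flat fit with 30 to 70% rise, or poor fit; inactive = signal falling, flat within 30%, or crossing above top dose.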 Not all results are given here. Results with a measured potency or affinity are listed apart.

The nature of the assay: luciferase activators in glycosylation-insensitive reporter cells, dose response, counter-screen for N-linked glycosylation inhibitor project, D54 LucT cells, luminescence, cherry pick (AID 624404). The conditions noted are these: D54 LucT luciferase reporter counterscreen, 24 h; series mostly up to 19.5 µM. (Counterscreens check selectivity or assay interference.)
In the case of `COc1ccc(C2Nc3ccc4ccccc4c3-c3c2c(=O)oc2ccccc32)cc1` (configuration not stated), the molecule was called inactive.
Then `COc1cc2c(cc1OC)C(c1cc(Br)ccc1F)N(C(=O)CCl)CC2` (configuration not stated), with “inactive”; and `Oc1cc(Nc2ccccc2)cc2cccnc12`, with “inactive”.
Turning to `COc1ccc(S(=O)(=O)Nc2cccc3ccc(O)cc23)cc1`, the molecule was classed as inactive.
Then `CCOC(=O)C(CC)(CC)C(=O)/C=C/c1cccc(Br)c1`, with “inactive”; and `COc1ccc(N2CCc3c(C)nc4c(OC)cccc4c32)cc1`, with “inactive”.
The same measure for `COc1ccc(N2CCc3c(C)nc4c(OC)cc(OC)cc4c32)cc1`: “inactive”; for `CCN(CC)CCC(=O)Nc1cccc2c1C(=O)c1ccccc1C2=O`: “inactive”.
The same measure for `CCN(CC)CCn1c2ccccc2c2cnc(N)c(C#N)c21`: “inactive”; for `O=C(C=Cc1ccc2c(c1)OCO2)C=Cc1ccc2c(c1)OCO2`: “inactive”.
Regarding `CC(=O)C1=C(C)OC(N)=C(C#N)C1c1cc([N+](=O)[O-])ccc1Cl` (configuration not stated), the result was inactive.
Then `CCN1C(=O)c2cccc3c(S(=O)(=O)N4CCC(C)CC4)ccc1c23`, with “inactive”.
Regarding `C=CCN(CC=C)C(=O)CN1C(=O)NC(C)(c2ccc3cc(OC)ccc3c2)C1=O` (configuration not stated), the call was inactive.
The same measure for `COc1ccc(-c2nc(NC(=O)C3CC(=O)N(c4ccc5c(c4)OCCO5)C3)sc2C)cc1` (configuration not stated): “inactive”.
On to `Cc1ccc(CCC(=O)Nc2ncc(Cc3cc(Cl)ccc3Cl)s2)o1`, for which the outcome was inactive.
The same measure for `CCCCCCCCCCCCCCCC[n+]1ccc(/C=N/O)cc1`: “inactive”; for `CCOC(=O)C(C)Oc1cccc2c(=O)n(CC(=O)NCc3ccc(F)cc3)ccc12` (configuration not stated): “inactive”; for `Cc1ccc(CNC(=O)Cc2ccc(Br)cc2)cc1`: “inactive”.
Then `COc1ccc(CCn2c(=N)c(C(=O)NCc3ccco3)cc3c(=O)n4ccccc4nc32)cc1`, with “inactive”; and `CCN(CC)CCNC(=O)c1cc2c(-c3ccc(Cl)cc3)nn(C)c2s1`, with “inactive”; and `COc1ccc(NC(=O)C2(C)Cc3c(-c4cccc(C(N)=O)c4)ccnc3O2)cn1` (configuration not stated), with “inactive”.
The same measure for `CC1(C(=O)NCc2ccccc2)Cc2c(-c3ccccc3)ccnc2O1` (configuration not stated): “inactive”; for `CC1(C(=O)NCc2ccccc2)Cc2c(-c3ccc4c(c3)OCO4)ccnc2O1` (configuration not stated): “inactive”; for `CC1(C(=O)Nc2ccc(Cl)cc2)Cc2c(-c3cccc(C(N)=O)c3)ccnc2O1` (configuration not stated): “inactive”.
In the case of `CC(=O)c1cccc(-c2ccnc3c2CC(C(=O)NCc2ccco2)O3)c1` (configuration not stated), the molecule was classed as inactive.
Turning to `COc1ccccc1C(=O)Nc1nnc(CCc2ccccc2)s1`, the outcome was inactive.
The same measure for `CN(C)S(=O)(=O)c1ccc(N2CCCC2)c(C(=O)Nc2nc(-c3ccc(F)cc3)cs2)c1`: “inactive”.
`CC(C)(C)n1nnnc1C(c1ccccc1)N1CCc2ccccc2C1` (configuration not stated): the outcome was inactive.
In the case of `Nc1ncnc(Sc2ccc(Cl)cc2)c1[N+](=O)[O-]`, the molecule was called inactive.
The same measure for `CCNC(=O)c1cc2c(=O)n3cccc(C)c3nc2n(CCc2ccccc2)c1=N`: “inactive”; for `CCC1=Nc2cc(C(=O)NCCCOC)ccc2Sc2ccccc21`: “inactive”.
The same measure for `Cc1cccn2c(=O)c3cc(C(=O)NCCN4CCOCC4)c(=N)n(CCc4ccccc4)c3nc12`: “inactive”.
Then `NNC(=O)c1oc2nc(-c3ccco3)cc(-c3ccco3)c2c1N`, with “inactive”; and `O=C(NCc1ccco1)c1nn2c(C(F)(F)F)cc(-c3cccs3)nc2c1Br`, with “inactive”; and `COc1ccc(C(=O)NCc2nnc(SCC(=O)NO)n2Cc2ccccc2)cc1`, with “inactive”.
Take `Cn1nc(C(F)(F)F)c(/C=N/OC(=O)c2ccccc2Cl)c1SCc1ccccc1Cl`: the outcome was inactive.
The same measure for `S=c1[nH]nc(-c2cc(-c3ccccc3)n[nH]2)n1/N=C/C(Br)=C/c1ccccc1`: “inactive”; for `Clc1ccc(C2=Nn3c(nnc3-c3cc(-c4ccccc4)n[nH]3)SC2)cc1`: “inactive”.
The same measure for `COc1ccc(OC)c(-c2nnc3n2N=C(c2ccc(OC)c(OC4CCCC4)c2)CS3)c1`: “inactive”; for `CC(Oc1ccc2c(c1)c1ccnc3c4ccccc4c(=O)n2c13)C(=O)NCCN1CCOCC1` (configuration not stated): “inactive”; for `Oc1ccc(NCc2ccccc2OCc2ccccc2)cc1`: “inactive”.
The same measure for `CCn1c2ccccc2c2cc(NC(=O)COC(=O)c3ccc(O)cc3)ccc21`: “inactive”; for `c1ccc2c(c1)c1c(c3ccccc32)CN2CCCC2C1` (configuration not stated): “inactive”.
With `Cc1nnc2c(NCCC(C)C)nc3ccccc3n12`, the call was inactive.
Then `CCN(CC)CCCNc1cc(C)c(C#N)c2nc3ccccc3n12`, with “inactive”.
The same measure for `Cc1cc([N+](=O)[O-])ccc1Nc1nc2ccccc2n2cnnc12`: “inactive”.
The same measure for `FC(F)(F)c1nnc2c(Sc3ccc(Cl)cc3)nc3ccccc3n12`: “inactive”; for `COc1ccc(S(=O)(=O)Nc2c(C(=O)O)[nH]c3ccc(OC)cc23)c(OC)c1`: “inactive”; for `Cc1ccc(NC(=O)c2cc(S(=O)(=O)N(C)C)ccc2N2CCCC2)cc1F`: “inactive”.
On to `COc1cc(NC(=O)c2cc(-c3ccccc3)nc3c2cnn3C(C)C)cc(OC)c1OC`, for which the molecule was classed as inactive.
Regarding `COc1cc(-c2noc(C)c2/C=C/c2ccc(OC(C)=O)cc2)cc(OC)c1OC`, the outcome was inactive.
The same measure for `NC(=O)c1cccc(Nc2nc(C(N)CCc3ccccc3)cs2)n1` (configuration not stated): “inactive”; for `CCOC(=O)C1CCN(S(=O)(=O)Cc2ccccc2)CC1`: “inactive”.
Then `O=C1CCCC2=C1C(c1ccco1)Nc1ccc(C(=O)c3ccccc3)cc1N2` (configuration not stated), with “inactive”.
The same measure for `CCCn1c2ccccc2c2cnn(CC(=O)NC3CCCC(C)C3C)c(=O)c21` (configuration not stated): “inactive”; for `COc1ccc(N(CC(=O)Nc2cc(Cl)ccc2OC)S(=O)(=O)c2c(C)noc2C)cc1`: “inactive”; for `COc1ccc(OC)c(N(CC(=O)Nc2cccnc2)S(=O)(=O)c2ccc(C)cc2)c1`: “inactive”.
For the molecule `CCOc1ccccc1NC(=O)CN(c1ccc(OC)cc1)S(=O)(=O)c1c(C)noc1C`, the molecule was classed as inactive.
Consider `CN(C)Cc1c(O)ccc2c1O/C(=C\C=C\c1ccccc1)C2=O`, for which the molecule was classed as inactive.
For the molecule `O=C(CCl)N1CCCC1c1ccc2c(c1)OCCO2` (configuration not stated), the molecule was classed as inactive.
Then `CC(C)C(=O)Nc1ccc(C(=O)N/N=C/c2cc(Br)cc(Br)c2O)cc1`, with “inactive”.
Then `COc1ccc(/C=N/NC(=O)c2ccc(COc3ccccc3Cl)o2)c(OC)c1C`, with “inactive”.
Then `Cc1cc2nnc(SCC(=O)NCc3cccs3)n2c2ccccc12`, with “inactive”.
Turning to `CNC(=O)c1cccc2nc3ccccc3nc12`, the result was inactive.
The same measure for `Cc1cc(C)c(C)c(OC(=O)c2sc(Cl)nc2C)c1`: “inactive”; for `CCOC(=O)c1ccc(Oc2cc(C)nc(SC)n2)cc1`: “inactive”.
The same measure for `CCOC(=O)c1ccc(N=c2sc(C(=O)OC)cc(=O)n2Cc2ccco2)cc1`: “inactive”.
